Laboratory results reported in the supplement of paper PMC10849652.
The full data set covers some 7,900 targets. This sample favours those with a hit. About 0.6% of all pairs of compound and target were hits. Unmarked numbers belong to inactive results.

How the values were obtained:
Assay in all cases: log2 fold change, soluble protein after heating vs DMSO (PISA); higher = thermal stabilisation; K562 cells, 10 uM, 30 min; active = over 0.2 and 3.5 SD of the protein, either way, in both replicates (recomputed)
[1] = compound: CS(=O)(=O)c1ccc(-c2cnc(N)c(C(=O)Nc3ccccc3)n2)cc1
Summary of the method: (§1)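 K562 cells at 2×10^6 cells/mL were given 10 μM compound for 30 min. Aliquots then went through 3 min of heating across 48°C-58°C, were pooled, and were extracted in PBS with 0.5% NP-40 at 4°C, and the supernatant after 21,000xg for 90 min was quantified by TMTpro 16plex LC-MS/MS with channel sums equalised. Thermal stability relative to control samples, from duplicates, is given as log2 fold change.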

crizotinib = compound: C[C@@H](Oc1cc(-c2cnn(C3CCNCC3)c2)cnc1N)c1c(Cl)ccc(F)c1Cl [crizotinib]
Summary of the method: as §1

[2] = compound: C[C@@H]1COCCN1C2=NC(=NC(=C2)C3(CC3)S(=O)(=O)C)C4=C5C=CNC5=CC=C4
Summary of the method: as §1

[3] = compound: C[C@H](C1=CC=C(C=C1)C(=O)NC2=C3C=CNC3=NC=C2)N
Summary of the method: as §1

duvelisib = compound: C[C@H](Nc1ncnc2nc[nH]c12)c1cc2cccc(Cl)c2c(=O)n1-c1ccccc1 [duvelisib]
Summary of the method: as §1

gandotinib = compound: Cc1cc(Nc2cc(CN3CCOCC3)c3nc(C)c(Cc4ccc(Cl)cc4F)n3n2)n[nH]1 [gandotinib]
Summary of the method: as §1

tozasertib = compound: Cc1cc(Nc2cc(N3CCN(C)CC3)nc(Sc3ccc(NC(=O)C4CC4)cc3)n2)n[nH]1 [tozasertib]
Summary of the method: as §1

[4] = compound: Cc1cc(SCc2sc(-c3ccc(C(F)(F)F)cc3)nc2C)ccc1OCC(=O)O
Summary of the method: as §1

doramapimod = compound: Cc1ccc(-n2nc(C(C)(C)C)cc2NC(=O)Nc2ccc(OCCN3CCOCC3)c3ccccc23)cc1 [doramapimod]
Summary of the method: as §1

ispinesib = compound: Cc1ccc(C(=O)N(CCCN)[C@@H](c2nc3cc(Cl)ccc3c(=O)n2Cc2ccccc2)C(C)C)cc1 [ispinesib]
Summary of the method: as §1

bafetinib = compound: Cc1ccc(NC(=O)c2ccc(CN3CC[C@H](N(C)C)C3)c(C(F)(F)F)c2)cc1Nc1nccc(-c2cncnc2)n1 [bafetinib]
Summary of the method: as §1

[5] = compound: Cc1cccc(CC(=O)N2CCc3c2ccc(-c2cn(C)c4ncnc(N)c24)c3F)n1
Summary of the method: as §1

nilotinib = compound: Cc1cn(-c2cc(NC(=O)c3ccc(C)c(Nc4nccc(-c5cccnc5)n4)c3)cc(C(F)(F)F)c2)cn1 [nilotinib]
Summary of the method: as §1

[6] = compound: Cc1nc(Nc2n[nH]c3c2CN(C(=O)N[C@H](CN(C)C)c2ccccc2)C3(C)C)c2sccc2n1
Summary of the method: as §1

dasatinib = compound: Cc1nc(Nc2ncc(C(=O)Nc3c(C)cccc3Cl)s2)cc(N2CCN(CCO)CC2)n1 [dasatinib]
Summary of the method: as §1

[7] = compound: Cc1ncc(-c2ccnc(Nc3ccc(S(C)(=O)=O)cc3)n2)n1C(C)C
Summary of the method: as §1

[8] = compound: Cn1cc(-c2ccc3c(c2)CCN3C(=O)Cc2cccc(C(F)(F)F)c2)c2c(N)ncnc21
Summary of the method: as §1

[9] = compound: Cn1cc(-c2ccc3nnc(C(F)(F)c4ccc5ncccc5c4)n3n2)cn1
Summary of the method: as §1

tipifarnib = compound: Cn1cncc1[C@@](N)(c1ccc(Cl)cc1)c1ccc2c(c1)c(-c1cccc(Cl)c1)cc(=O)n2C [tipifarnib]
Summary of the method: as §1

mubritinib = compound: FC(F)(F)c1ccc(/C=C/c2nc(COc3ccc(CCCCn4ccnn4)cc3)co2)cc1 [mubritinib]
Summary of the method: as §1

Chain of UniProt Q9H6H4 (Q9H6H4 whole entry, looked up): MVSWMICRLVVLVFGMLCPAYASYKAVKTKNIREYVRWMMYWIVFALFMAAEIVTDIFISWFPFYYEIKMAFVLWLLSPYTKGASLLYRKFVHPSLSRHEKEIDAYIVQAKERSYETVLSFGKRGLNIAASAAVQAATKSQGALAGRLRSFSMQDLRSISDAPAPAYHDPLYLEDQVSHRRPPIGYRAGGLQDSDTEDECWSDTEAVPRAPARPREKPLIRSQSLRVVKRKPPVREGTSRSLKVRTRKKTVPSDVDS
Chain of UniProt P06400 (P06400 whole entry, looked up): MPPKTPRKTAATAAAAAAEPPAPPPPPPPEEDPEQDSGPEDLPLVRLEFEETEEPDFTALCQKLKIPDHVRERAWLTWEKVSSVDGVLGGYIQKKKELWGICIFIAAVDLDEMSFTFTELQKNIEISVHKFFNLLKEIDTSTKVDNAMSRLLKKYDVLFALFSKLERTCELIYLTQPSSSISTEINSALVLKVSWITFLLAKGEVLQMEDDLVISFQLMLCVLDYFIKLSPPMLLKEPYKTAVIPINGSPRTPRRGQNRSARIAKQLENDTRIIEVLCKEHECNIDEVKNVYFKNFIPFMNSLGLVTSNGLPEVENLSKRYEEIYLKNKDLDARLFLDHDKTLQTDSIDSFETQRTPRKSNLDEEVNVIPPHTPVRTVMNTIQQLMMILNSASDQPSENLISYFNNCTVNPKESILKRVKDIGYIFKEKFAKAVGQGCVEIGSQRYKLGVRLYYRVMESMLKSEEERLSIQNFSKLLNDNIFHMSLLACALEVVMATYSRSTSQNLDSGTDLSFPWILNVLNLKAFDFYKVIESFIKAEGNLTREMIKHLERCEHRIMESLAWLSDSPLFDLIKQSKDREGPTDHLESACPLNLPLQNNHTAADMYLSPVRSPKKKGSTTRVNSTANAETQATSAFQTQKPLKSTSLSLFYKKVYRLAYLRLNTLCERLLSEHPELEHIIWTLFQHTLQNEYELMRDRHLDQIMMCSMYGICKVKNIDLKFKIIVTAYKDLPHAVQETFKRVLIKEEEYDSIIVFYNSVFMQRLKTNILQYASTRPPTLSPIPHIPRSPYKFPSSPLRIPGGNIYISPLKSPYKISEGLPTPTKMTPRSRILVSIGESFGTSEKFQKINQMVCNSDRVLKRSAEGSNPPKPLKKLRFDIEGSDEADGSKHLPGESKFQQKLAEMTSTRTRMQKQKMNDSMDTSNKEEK
Chain of UniProt P49756 (P49756 whole entry, looked up): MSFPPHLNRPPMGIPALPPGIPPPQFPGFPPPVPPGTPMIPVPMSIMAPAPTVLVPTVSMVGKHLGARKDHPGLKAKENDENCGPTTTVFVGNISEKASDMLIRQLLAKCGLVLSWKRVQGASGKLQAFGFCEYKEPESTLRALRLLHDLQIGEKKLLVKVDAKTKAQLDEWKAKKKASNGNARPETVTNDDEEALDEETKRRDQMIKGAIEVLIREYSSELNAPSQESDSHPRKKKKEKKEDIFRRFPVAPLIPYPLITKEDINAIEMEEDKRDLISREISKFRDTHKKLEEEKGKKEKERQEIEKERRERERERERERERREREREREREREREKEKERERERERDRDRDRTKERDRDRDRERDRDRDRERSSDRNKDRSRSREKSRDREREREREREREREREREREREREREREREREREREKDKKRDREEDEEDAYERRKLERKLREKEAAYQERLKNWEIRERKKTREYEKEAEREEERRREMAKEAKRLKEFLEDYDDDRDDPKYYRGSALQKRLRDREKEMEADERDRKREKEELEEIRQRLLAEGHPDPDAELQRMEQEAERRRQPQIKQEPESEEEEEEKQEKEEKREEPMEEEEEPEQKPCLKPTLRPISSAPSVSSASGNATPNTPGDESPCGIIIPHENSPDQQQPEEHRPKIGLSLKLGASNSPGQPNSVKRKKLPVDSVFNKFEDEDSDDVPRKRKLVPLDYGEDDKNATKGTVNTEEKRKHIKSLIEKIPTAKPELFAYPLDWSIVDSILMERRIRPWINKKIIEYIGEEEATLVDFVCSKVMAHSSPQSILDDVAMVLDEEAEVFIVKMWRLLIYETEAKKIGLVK
Chain of UniProt Q14493 (Q14493 whole entry, looked up): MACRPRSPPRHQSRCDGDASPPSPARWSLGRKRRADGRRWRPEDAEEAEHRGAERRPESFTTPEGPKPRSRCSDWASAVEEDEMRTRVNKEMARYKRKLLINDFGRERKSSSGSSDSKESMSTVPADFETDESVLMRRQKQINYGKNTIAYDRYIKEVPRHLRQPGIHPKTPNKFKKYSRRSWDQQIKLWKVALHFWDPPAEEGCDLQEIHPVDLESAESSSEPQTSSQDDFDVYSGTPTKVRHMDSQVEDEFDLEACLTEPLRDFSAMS
Chain of UniProt P35244 (P35244 whole entry, looked up): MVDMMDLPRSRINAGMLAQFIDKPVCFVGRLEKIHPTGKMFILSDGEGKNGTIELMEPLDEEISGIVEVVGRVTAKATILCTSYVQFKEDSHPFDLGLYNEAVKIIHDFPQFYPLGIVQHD
Chain of UniProt Q53H47 (Q53H47 whole entry, looked up): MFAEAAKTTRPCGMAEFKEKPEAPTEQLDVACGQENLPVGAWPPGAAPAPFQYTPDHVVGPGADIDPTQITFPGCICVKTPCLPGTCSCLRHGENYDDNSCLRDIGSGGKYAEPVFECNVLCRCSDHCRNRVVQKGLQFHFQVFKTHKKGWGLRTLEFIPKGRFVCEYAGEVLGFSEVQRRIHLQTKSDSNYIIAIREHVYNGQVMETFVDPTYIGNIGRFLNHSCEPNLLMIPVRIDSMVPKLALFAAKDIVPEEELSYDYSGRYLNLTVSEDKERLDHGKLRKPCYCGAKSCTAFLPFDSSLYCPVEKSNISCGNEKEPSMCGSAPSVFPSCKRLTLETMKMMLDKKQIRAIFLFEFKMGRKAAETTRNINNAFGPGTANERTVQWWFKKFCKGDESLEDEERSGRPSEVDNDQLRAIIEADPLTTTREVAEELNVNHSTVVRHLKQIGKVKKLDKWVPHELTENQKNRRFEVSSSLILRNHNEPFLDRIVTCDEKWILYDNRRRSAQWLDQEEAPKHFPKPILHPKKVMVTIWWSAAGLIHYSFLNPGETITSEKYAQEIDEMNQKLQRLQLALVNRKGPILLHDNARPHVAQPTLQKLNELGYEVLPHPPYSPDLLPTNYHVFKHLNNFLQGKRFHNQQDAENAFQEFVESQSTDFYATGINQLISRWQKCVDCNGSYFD
Chain of UniProt O94979 (O94979 whole entry, looked up): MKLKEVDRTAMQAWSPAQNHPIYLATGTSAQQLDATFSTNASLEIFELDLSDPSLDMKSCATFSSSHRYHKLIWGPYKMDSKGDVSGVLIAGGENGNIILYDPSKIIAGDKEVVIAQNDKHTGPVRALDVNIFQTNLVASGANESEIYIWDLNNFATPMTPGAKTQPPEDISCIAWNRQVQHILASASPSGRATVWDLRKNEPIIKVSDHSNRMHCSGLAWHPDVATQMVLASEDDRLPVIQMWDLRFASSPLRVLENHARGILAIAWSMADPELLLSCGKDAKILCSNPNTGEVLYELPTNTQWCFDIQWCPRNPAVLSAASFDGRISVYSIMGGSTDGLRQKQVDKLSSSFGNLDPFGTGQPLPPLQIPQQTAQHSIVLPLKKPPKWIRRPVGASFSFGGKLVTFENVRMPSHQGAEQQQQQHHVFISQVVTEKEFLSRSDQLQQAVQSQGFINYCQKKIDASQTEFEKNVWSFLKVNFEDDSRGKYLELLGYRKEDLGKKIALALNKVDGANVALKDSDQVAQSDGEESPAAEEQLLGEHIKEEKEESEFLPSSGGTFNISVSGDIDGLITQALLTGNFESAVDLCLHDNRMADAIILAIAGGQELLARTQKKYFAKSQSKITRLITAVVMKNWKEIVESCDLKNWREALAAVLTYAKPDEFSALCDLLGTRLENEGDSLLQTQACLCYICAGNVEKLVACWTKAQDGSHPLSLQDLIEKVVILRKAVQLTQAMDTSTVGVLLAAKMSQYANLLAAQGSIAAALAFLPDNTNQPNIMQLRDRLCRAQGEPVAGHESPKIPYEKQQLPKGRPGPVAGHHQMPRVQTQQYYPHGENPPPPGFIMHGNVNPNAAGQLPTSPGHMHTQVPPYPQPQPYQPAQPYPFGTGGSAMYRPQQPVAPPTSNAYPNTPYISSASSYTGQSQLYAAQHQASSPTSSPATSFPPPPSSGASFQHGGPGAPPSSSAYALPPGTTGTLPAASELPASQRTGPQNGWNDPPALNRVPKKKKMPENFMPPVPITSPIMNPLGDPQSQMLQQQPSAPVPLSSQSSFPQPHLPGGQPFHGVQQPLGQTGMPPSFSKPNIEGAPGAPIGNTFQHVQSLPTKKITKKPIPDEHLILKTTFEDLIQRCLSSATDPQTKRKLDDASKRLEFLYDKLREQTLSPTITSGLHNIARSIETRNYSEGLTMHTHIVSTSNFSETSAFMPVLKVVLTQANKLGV
Chain of UniProt Q9UBS8 (Q9UBS8 whole entry, looked up): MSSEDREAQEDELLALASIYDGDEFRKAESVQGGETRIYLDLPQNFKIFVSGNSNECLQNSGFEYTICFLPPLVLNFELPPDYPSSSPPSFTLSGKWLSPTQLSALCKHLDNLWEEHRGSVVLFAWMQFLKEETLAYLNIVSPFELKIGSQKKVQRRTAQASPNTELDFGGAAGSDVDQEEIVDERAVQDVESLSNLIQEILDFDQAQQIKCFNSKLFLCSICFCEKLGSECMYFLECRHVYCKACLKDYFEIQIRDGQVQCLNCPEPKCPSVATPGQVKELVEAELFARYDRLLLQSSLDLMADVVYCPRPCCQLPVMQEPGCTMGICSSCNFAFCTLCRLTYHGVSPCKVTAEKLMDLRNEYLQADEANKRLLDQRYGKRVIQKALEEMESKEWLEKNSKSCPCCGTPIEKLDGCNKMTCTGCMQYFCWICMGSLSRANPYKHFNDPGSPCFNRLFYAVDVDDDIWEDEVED
Chain of UniProt P51148 (P51148 whole entry, looked up): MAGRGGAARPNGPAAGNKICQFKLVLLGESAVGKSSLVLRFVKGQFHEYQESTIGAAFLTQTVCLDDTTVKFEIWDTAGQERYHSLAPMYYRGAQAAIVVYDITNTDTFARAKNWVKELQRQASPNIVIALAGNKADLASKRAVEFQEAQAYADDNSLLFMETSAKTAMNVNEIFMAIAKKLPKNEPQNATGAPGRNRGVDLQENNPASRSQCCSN

Target	log2 fold change [1]	log2 fold change (crizotinib)	log2 fold change [2]	log2 fold change [3]	log2 fold change (duvelisib)	log2 fold change (gandotinib)	log2 fold change (tozasertib)	log2 fold change [4]	log2 fold change (doramapimod)	log2 fold change (ispinesib)	log2 fold change (bafetinib)	log2 fold change [5]	log2 fold change (nilotinib)	log2 fold change [6]	log2 fold change (dasatinib)	log2 fold change [7]	log2 fold change [8]	log2 fold change [9]	log2 fold change (tipifarnib)	log2 fold change (mubritinib)
RBM17 (UniProt Q96I25)	-0.043	-0.065	0.106	0.02	0.031	-0.031	0.057	0.106	-0.028	0.007	-0.056	0.042	-0.095	-0.249	-0.108	0.011	-0.067	-0.028	-0.042	-0.148
SEC31A (UniProt O94979)	0.045	-0.011	0.007	0.084	0.004	-0.158	0.049	0.064	0	0.034	0.011	0.019	-0.11	-0.042	-0.134	0.054	-0.031	-0.057	-0.065	0.079
RAD50 isoform 2 (UniProt Q92878)	0.031	0.064	0.044	-0.039	0.02	-0.017	0.029	0.021	-0.023	0.033	-0.015	0.009	-0.039	-0.112	-0.089	-0.016	0.023	0.042	-0.017	0.063
RPA3 (UniProt P35244)	-0.044	0.042	-0.162	-0.098	0.043	0.11	0.053	0.003	-0.054	0.109	0.023	0.086	-0.034	-0.047	0.016	0.022	0.105	-0.002	0.014	0.024
RBM25 (UniProt P49756)	-0.071	-0.052	0.09	-0.01	0.037	-0.166	-0.012	-0.074	0.057	-0.049	-0.067	-0.066	-0.012	-0.03	-0.049	-0.129	-0.044	-0.096	0.068	0.049
SLBP (UniProt Q14493)	-0.026	-0.042	0.132	0.003	-0.128	-0.022	-0.012	0.055	0.007	-0.063	0.11	-0.017	-0.05	-0.093	0.031	-0.423 (active)	-0.042	-0.033	0	-0.023
RARS (UniProt P54136)	-0.001	-0.266	-0.099	0.373	-0.069	0.018	-0.028	0.132	0.184	-0.398 (active)	0.04	0.069	-0.057	-0.021	-0.071	0.053	-0.08	-0.125	-0.117	-0.116
RAB5C isoform 2 (UniProt P51148)	-0.015	0.099	0.015	-0.092	0.011	-0.021	-0.029	0.014	0.013	0.054	-0.005	-0.021	0.019	-0.019	0.014	-0.003	0.043	-0.027	0.006	0.031
SETMAR (UniProt Q53H47)	0.077	0.036	-0.028	0.134	-0.004	-0.129	-0.061	0.003	0.024	0.164	0	-0.07	-0.104	0.117	-0.013	0.163	0.028	0.127	0.054	0.04
RRAGC (UniProt Q9HB90)	0.016	-0.262	0.008	-0.027	0.053	0	-0.061	-0.039	0.019	-0.153	-0.07	-0.054	-0.005	0.022	0.05	-0.021	0.001	0.05	-0.027	0.031
RMC1 (UniProt Q96DM3)	0.021	-0.509 (active)	0.061	-0.012	-0.005	0.027	0.026	0.066	0.038	-0.254 (active)	-0.043	0.072	-0.032	-0.047	-0.063	-0.082	0.03	-0.016	0.045	0.012
RNF14 (UniProt Q9UBS8)	0.034	0.014	0.081	-0.053	0.031	0.001	0.058	0.041	-0.025	-0.032	-0.033	0.05	-0.002	-0.07	-0.136	-0.048	-0.017	0.033	-0.05	0.017
SESN2 (UniProt P58004)	0.042	-0.191	-0.028	0.077	-0.018	-0.046	0	0.006	0.192	-0.322	-0.09	0.136	-0.02	-0.207	-0.034	-0.063	0.069	-0.069	-0.213	0.042
RPS18 (UniProt P62269)	-0.022	0.033	-0.244	0.222	-0.076	0.129	0.016	-0.002	0.105	-0.074	0.214	-0.015	-0.001	0.198	0.069	-0.054	-0.088	-0.001	0.031	-0.022
RB1 (UniProt P06400)	0.041	-0.112	0.117	-0.07	0.033	-0.168	-0.001	-0.024	0.022	-0.002	0.006	0.01	0.015	-0.378 (active)	0.011	-0.716 (active)	0.082	0.011	0.004	0.046
REEP4 (UniProt Q9H6H4)	-0.015	-0.148	-0.027	0.02	-0.013	0.001	-0.111	0.02	0.06	-0.275 (active)	0.021	0.127	-0.017	-0.077	-0.079	0.067	-0.052	-0.056	-0.109	-0.04
